Out of some 290,000 compounds screened, about 27,000 (9.3%) were called active. The list comes from a sample in which actives are over-represented; it also holds similar structures and randomly drawn compounds. A number with no mark means an inactive call. Cut-off read from the data, not from the text of the source: active = inhibition mostly above about 28% (no sharp cut-off); inactive = mostly below about 43%.
Assay: A qHTS for Small Molecule Inhibitors of Shiga Toxin; note: 0% is about no effect
Conditions: Vero cells, Shiga toxin protein synthesis inhibition reporter; at 38.7 µM, hits give high values

Going from `Cc1ccc(S(=O)(=O)N2CCN(c3ccccc3)CC2)cc1C` to `Cc1cccnc1NC(=O)c1cccc(S(=O)(=O)N2CCN(c3ccc(F)cc3)CC2)c1`, the inhibition falls from -9.21% to -9.4%.

First: CN1C(=O)C(CC(=O)Nc2ccccc2)S/C1=N/c1nccs1 (configuration not stated)
Second: COc1ccc(NC(=O)CCCN2C(=O)C(c3ccccc3)Oc3cccnc32)cc1 (configuration not stated)
The inhibition of the first is higher: -5.12% for the first, -5.94% for the second.

Compared with `CCN1C(=O)C(CC(=O)Nc2cc(C)ccc2C)SC1=Nc1ccc(S(N)(=O)=O)cc1` (configuration not stated), `CCc1nc(SCC(=O)NNC(=O)c2ccc(C)cc2)c2ccccc2n1` is lower in inhibition: 28.8% for the first, -1.93% for the second.

Compared with `C/C(=N\Nc1nncc2ccccc12)c1ccc(Cl)c([N+](=O)[O-])c1`, `Oc1ccc2ccccc2c1N=Nc1nccs1` is lower in inhibition: 59.8% for the first, 13.9% for the second.

Compared with `COc1cc(/C=N/Nc2nn3cnnc3c3ccccc23)cc(OC)c1OC`, `CCOC(=O)N1CCN(C(=O)c2ccc3c(=O)n(CCc4ccc(OC)c(OC)c4)c(=O)[nH]c3c2)CC1` is lower in inhibition: 18.6% for the first, -3.86% for the second.

Compared with `Cc1ccc(CNC(=O)Cn2cnc(S(=O)(=O)N3CCCCC3)c2)o1`, `COc1ccc(CN2CCN(C(=O)CCC(=O)Nc3nnc(C(C)C)s3)CC2)cc1F` is lower in inhibition: 0.422% for the first, -3.9% for the second.

First: O=C(Nc1ccc2c(c1)CCC2)c1cccc(S(=O)(=O)Nc2ccccc2Cl)c1
Second: Cc1ccc(C(=O)NNC(=O)c2cc3cc4ccccc4nc3s2)cc1
The inhibition of the first is higher: 8.91% for the first, -14.9% for the second.

Going from `O=C(O)CSCc1nc2ccccc2s1` to `CN(Cc1nc2ccccc2s1)C(=O)c1ccc(F)cc1`, the inhibition falls from 49.5% to 27.2%.

Going from `Cc1cccc(CSc2nnc(C)c(=O)n2N)c1` to `Cc1nnc(SCc2cccc(Cl)c2)n(N)c1=O`, the inhibition rises from -13% to -4.93%.

Compared with `CC(C)CC(=O)Nc1ccc(Cc2ccncc2)cc1`, `Cc1nc2cc(C(F)(F)F)ccc2n1CCNc1nc(-c2cc(Cl)c(N)c(Cl)c2)cs1` is higher in inhibition: -5.26% for the first, -1.88% for the second.

In the case of `O=C(CC1SC(=Nc2ccccc2)N(Cc2ccccn2)C1=O)Nc1cccc(Cl)c1` (configuration not stated), the inhibition is reported as 44.2% (active).
In the case of `CN(CCO)c1ccc(/C=N/Nc2nncc3ccccc23)cc1`, the inhibition is reported as 41.9% (active).
For `Oc1ccc(N=Nc2nccs2)c(O)c1`, the inhibition was 58.3% (active).
For `O=C(Nc1ccc2c(c1)CCC2)c1cccc(S(=O)(=O)N2CCN(c3ccc(F)cc3)CC2)c1`, the inhibition was 86.5% (active).
With `O=C(O)CS/C(=C\c1ccc(F)cc1)c1nc2ccccc2s1` the inhibition was 121% (active).
With `Nn1c(SCc2ccccc2)nnc1C1CCCCC1` the inhibition was 101% (active).
In the case of `Cc1ccc(C(=O)NNc2ncnc3ccccc23)cc1`, the inhibition is reported as 76.1% (active).

From PubChem BioAssay AID2315 (National Center for Advancing Translational Sciences (NCATS), 2010)
